Data published in PubChem BioAssay (NCATS).
Inconclusive results are not listed. The source made the active and inactive calls. The call rests on the fitted dose curve; in most records, active means well fitted curve in the direction sought with a large enough effect; inconclusive means small, poorly fitted or top-dose-only effect, or another doubt; inactive means no such curve, though single readings can be large; an effect the other way counts as inactive or inconclusive.

Assays:
[1] = HEK293 18hr Apoptosis Induction qHTS against the NCATS CANVASS Library (AID 1347357); conditions: HEK293 caspase-3/7 Caspase-Glo luminescence; series mostly up to 46.1 µM
Summary of the method: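 Caspase-3/7 luminescence (DEVD substrate, Caspase-Glo) after 18 h compound exposure of HEK293 cells, 500 cells/well; 11-point series; doxorubicin titration as control.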

[2] = HPAF-II 12hr Apoptosis Induction qHTS against the NCATS CANVASS Library (AID 1347358); conditions: HPAF-II caspase-3/7 Caspase-Glo luminescence; series mostly up to 46.1 µM
Summary of the method: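 HPAF-II cells (500/well, DMEM + 10% FBS) were exposed to compounds for 12 hours at 37 degrees C. Caspase-3/7 activity was then read by Caspase-Glo 3/7 luminescence after 15 min at room temperature.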

[3] = HEK293 24hr Apoptosis Induction qHTS against the NCATS CANVASS Library (AID 1347359); conditions: HEK293 caspase-3/7 activation, Caspase-Glo luminescence; series mostly up to 46.1 µM
Summary of the method: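 HEK293 cells, 500 per well, exposed to an 11-point compound series for 24 hours at 37 degrees C. Caspase 3/7 activity read by Caspase-Glo luminescence (DEVD substrate) after 15 min at room temperature.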

[4] = HPAF-II 18hr Apoptosis Induction qHTS against the NCATS CANVASS Library (AID 1347360); conditions: HPAF-II caspase-3/7 luminescence; series mostly up to 46.1 µM
Summary of the method: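 Caspase-Glo 3/7 luminescence (DEVD substrate) after 15 min RT; HPAF-II, 500 cells/well, 18 h compound exposure at 37 degrees C, qHTS series; doxorubicin control 0.1nM - 4uM.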

[5] = HEK293 12hr Apoptosis Induction qHTS against the NCATS CANVASS Library (AID 1347361); conditions: HEK293 caspase-3/7 Caspase-Glo luminescence; series mostly up to 46.1 µM
Summary of the method: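 500 HEK293 cells/well; cpds pin-transferred, 11-pt conc series; 12 h, 37 degrees C/5% CO2; Caspase-Glo 3/7 added, 15 min RT dark; luminescence.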

[6] = tested on: NAD(P)H diaphorase (Clostridium kluyveri); experiment: Diaphorse counterscreen qHTS: Assay Interference Panel against the NCATS CANVASS Library (AID 1347362); conditions: Diaphorase enzyme, resazurin to resorufin fluorescence; series mostly up to 57.5 µM
Summary of the method: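 Clostridium kluyveri diaphorase in PBS + 0.01% Tween-20 preincubated 15 min with compounds. Resazurin and NADH then added for 5 min at room temperature in the dark; resorufin fluorescence read (ex 525, em 598).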

[7] = target: Luciferin 4-monooxygenase (Photinus pyralis) (UniProt P08659); experiment: Firefly luciferase counterscreen qHTS: Assay Interference Panel against the NCATS CANVASS Library (AID 1347363); conditions: purified firefly luciferase, luminescence inhibition, 5 min; series mostly up to 57.5 µM
Sequence of Luciferin 4-monooxygenase (Photinus pyralis) (P08659 whole entry, looked up): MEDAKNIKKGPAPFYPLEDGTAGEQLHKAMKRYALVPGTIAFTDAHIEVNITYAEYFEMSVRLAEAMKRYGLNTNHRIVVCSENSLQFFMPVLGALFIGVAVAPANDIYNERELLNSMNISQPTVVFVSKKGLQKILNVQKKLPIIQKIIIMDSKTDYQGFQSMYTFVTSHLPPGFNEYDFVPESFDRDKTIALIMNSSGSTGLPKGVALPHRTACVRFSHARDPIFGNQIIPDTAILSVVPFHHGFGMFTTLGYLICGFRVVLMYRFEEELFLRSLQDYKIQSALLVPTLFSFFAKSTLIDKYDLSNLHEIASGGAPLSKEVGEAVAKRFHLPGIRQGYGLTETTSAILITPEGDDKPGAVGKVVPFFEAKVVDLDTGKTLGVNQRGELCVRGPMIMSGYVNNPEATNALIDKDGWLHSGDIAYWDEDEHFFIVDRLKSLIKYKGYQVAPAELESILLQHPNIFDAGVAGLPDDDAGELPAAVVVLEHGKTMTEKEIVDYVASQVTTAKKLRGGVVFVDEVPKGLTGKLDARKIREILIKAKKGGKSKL
Summary of the method: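 Purified P. pyralis luciferase (0.04 ug/mL, 4x reagent) added to Tris-acetate buffer with 0.013 mM D-luciferin, 0.013 mM ATP and 13.3 mM Mg-acetate; compounds preincubated 15 min, then luminescence read after 5 min, RT.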

[8] = KB-8-5-11 Cancer Cell Toxicity qHTS against the NCATS CANVASS Library (AID 1347364); conditions: KB-8-5-11 MDR cells viability, CellTiter-Glo, 72 h; further: potency means the concentration at half of the fitted maximal effect; nearly all actives have a fitted effect of over 75% in size
Summary of the method: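 KB-8-5-11 cells (500/well) in DMEM + 10% FBS were exposed to compounds in an 11-point qHTS series for 72 hr at 37C, 5% CO2. Viability was read by CellTiter-Glo luminescence.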

[9] = SDT Cancer Cell Toxicity qHTS against the NCATS CANVASS Library (AID 1347365); conditions: SDT dog glioma viability, ATP luminescence, 72 h; further: potency means the concentration at half of the fitted maximal effect; nearly all actives have a fitted effect of over 60% in size
Summary of the method: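 SDT canine glioma cells (500 cells/well) were exposed to compounds in an 11-point series for 72 hr at 37C, 5% CO2; viability was read as ATP content by CellTiterGlo luminescence.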

[10] = qHTS for ATAD5 Agonist screened against the NCATS CANVASS Library (AID 1347367); conditions: HEK293T ATAD5-luciferase reporter, luminescence, 16 h; series mostly up to 46.1 µM
Summary of the method: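 Luminescence read-out: ATAD5-driven luciferase in stably transfected HEK 293T cells, which rises post-transcriptionally with DNA damage. Cells were exposed 16hr at 37C to test compound; a CellTiter-Fluor fluorescence read (1hr) measured viability first.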

[11] = G06 Cancer Cell Toxicity qHTS against the NCATS CANVASS Library (AID 1347368); conditions: G06 dog glioma cells, viability ATP luminescence, 72 h; further: potency means the concentration at half of the fitted maximal effect; nearly all actives have a fitted effect of over 60% in size
Summary of the method: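 G06 dog glioma cells seeded at 500 cells/well were exposed to compounds (11-point qHTS series) for 72 hr at 37C, 5% CO2; viability read as ATP content by CellTiterGlo luminescence.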

[12] = MCF7 Cancer Cell Toxicity qHTS against the NCATS CANVASS Library (AID 1347369); conditions: MCF7 viability, ATP luminescence (CellTiter-Glo), 72 h; further: potency means the concentration at half of the fitted maximal effect
Summary of the method: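 Luminescent ATP signal (CellTiterGlo) served as the cytotoxicity read-out after MCF7 breast cancer cells had been incubated 72 hr at 37C with natural products in an 11-point titration.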

[13] = J3T Cancer Cell Toxicity qHTS against the NCATS CANVASS Library (AID 1347371); conditions: J3T dog glioma viability, ATP luminescence, 72 h; further: potency means the concentration at half of the fitted maximal effect
Summary of the method: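 J3T dog glioma cells (500 cells/well) were exposed to compounds in an 11-point series for 72 hr at 37C, 5% CO2. Cytotoxicity was read as ATP content by CellTiterGlo luminescence.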

[14] = target: Nuclear receptor subfamily 1 group I member 3 (Homo sapiens) (UniProt Q14994); experiment: qHTS for Constitutive Androstane Receptor (CAR) Antagonist screened against the NCATS CANVASS Library (AID 1347372); conditions: HepG2-hCAR-CYP2B6 luciferase, CITCO-stimulated antagonist mode; series mostly up to 46.1 µM;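 further: cells stimulated with 50 nM CITCO agonist so inhibition reflects antagonism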
Sequence of Nuclear receptor subfamily 1 group I member 3 (Homo sapiens) (Q14994 whole entry, looked up): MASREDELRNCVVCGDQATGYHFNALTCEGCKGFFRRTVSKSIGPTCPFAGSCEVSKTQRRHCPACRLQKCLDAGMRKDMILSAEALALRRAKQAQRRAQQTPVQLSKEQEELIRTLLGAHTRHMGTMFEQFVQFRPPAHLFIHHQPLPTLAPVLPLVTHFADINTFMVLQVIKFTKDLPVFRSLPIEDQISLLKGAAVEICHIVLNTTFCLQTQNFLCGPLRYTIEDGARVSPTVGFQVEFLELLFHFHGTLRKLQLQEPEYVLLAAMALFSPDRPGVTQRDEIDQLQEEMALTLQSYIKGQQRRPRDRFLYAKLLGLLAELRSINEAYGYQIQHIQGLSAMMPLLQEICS
Summary of the method: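 HepG2 cells stably carrying hCAR and CYP2B6-2.2kb luciferase reporter, 2500 cells/well, compound with 50 nM CITCO agonist for 24hr at 37C. ONE-Glo luminescence measured CAR activity; CellTiter-Fluor read viability.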

[15] = target: Nuclear receptor subfamily 1 group I member 3 (Homo sapiens) (UniProt Q14994); experiment: qHTS for Constitutive Androstane Receptor (CAR) Agonist screened against the NCATS CANVASS Library (AID 1347373); conditions: HepG2-hCAR-CYP2B6 luciferase reporter, ONE-Glo luminescence; series mostly up to 46.1 µM;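 further: every well also contained 1.5 µM PK11195 alongside the test compound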
Summary of the method: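 HepG2 cells stably expressing hCAR and a CYP2B6-2.2kb luciferase reporter were treated for 24hr at 37C with compounds (11-point qHTS) in the presence of 1.5uM PK11195. Reporter activation was read by ONE-Glo luminescence.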

[16] = 10-beta competent E. coli microbial cell viability qHTS against the NCATS CANVASS Library (AID 1347376); conditions: E. coli 10-beta viability, BacTiter-Glo ATP luminescence, overnight; series mostly up to 46.1 µM
Summary of the method: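 10-beta competent E. coli (0.9 OD culture diluted to 0.2 OD) exposed to compounds in an 11-point qHTS series, incubated overnight at 37C, 5% CO2. Viability read as ATP by BacTiter-Glo luminescence after 20 min at room temperature.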

[17] = DH5-alpha competent E. coli microbial cell viability qHTS against the NCATS CANVASS Library (AID 1347377); conditions: BacTiter-Glo ATP luminescence, overnight; series mostly up to 46.1 µM
Summary of the method: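 DH5-alpha E. coli suspension (0.9 OD culture diluted to 0.2 OD) exposed to compounds in an 11-point series, overnight at 37C, 5% CO2. Viability read as ATP by BacTiter-Glo luminescence after 20 min at room temperature.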

[18] = qHTS for H2AX Agonists against the NCATS CANVASS Library (AID 1347378); conditions: CHO-K1 H2AX phosphorylation, HTRF TR-FRET, 3 h; further: potency means the concentration at half of the fitted maximal effect
Summary of the method: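 TR-FRET readout (ex 320 nm, em 665/620 nm ratio) of phospho-H2AX (S139) in CHO-K1 lysates. Cells treated 3 hr at 37C with compound titration, 0.76% DMSO; lysis 30 min, antibody detection 24 hr at RT.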

[19] = qHTS for Inflammasome Signaling Inhibitors: IL-1-beta AlphaLISA screen against the NCATS CANVASS Library (AID 1347379); conditions: THP-1 LPS/ATP, IL-1B AlphaLISA secretion, 16 h;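 further: human THP-1 cells primed with LPS then triggered with ATP; secreted IL-1B measured as AlphaLISA emission at 615 nm; potency means the concentration at half of the fitted maximal effect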
Summary of the method: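 Human THP-1 cells were pretreated 1 hr at 37 °C with compounds (up to 57.5 uM final), then stimulated with LPS (250 ng/mL final) and ATP (1.25 mM final). Secreted IL-1B was read by AlphaLISA after 16 hr.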

[20] = Inflammasome Signaling qHTS Counterscreen: IL-1-beta AlphaLISA counterscreen against the NCATS CANVASS Library (AID 1347381); conditions: Purified IL-1beta AlphaLISA signal interference counterscreen; series mostly up to 57.5 µM;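 further: cell-free check with purified IL-1β in medium and no THP-1 cells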
Summary of the method: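 To flag interference with the AlphaLISA read-out, a known amount of purified IL-1-beta (4 pg) replaced cell supernatant. Detection used anti-IL-1-beta acceptor beads, biotinylated antibody and streptavidin donor beads at room temperature.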

Measured: Potency

C=C1C(=O)O[C@H]2[C@H]1CC/C(C)=C/CC[C@@]1(C)O[C@@H]21
active: [8] 16.6 µM | [9] 8.33 µM | [11] 9.35 µM | [12] 7.39 µM | [13] 16.6 µM | [18] 4.86 µM | [19] 5.44 µM
inactive: all other assays above
